From PubChem BioAssay (NCI) come the findings set out here.

Compounds without any hit were thinned out: in the full panel of roughly 83,000, 20% have a hit.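 Interpretation: 100, growth as untreated; towards 0, rising growth inhibition; 0, no net growth; 0 to -100, cell death. Compounds scoring below 10 were considered active.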 Unmarked numbers belong to inactive results. Activity calls are given as the source filed them.

Some test systems named below: NCI-H23 lung; NCI-H226 lung; NCI-H322M lung; HOP-62 NSCLC; NCI-H460 lung; HOP-92 NSCLC; NCI-H522 lung; A549/ATCC NSCLC; 786-0 renal; DU-145 prostate; K-562 leukemia; MALME-3M melanoma; MDA-MB-231 breast; RXF 393 renal; SF-268 CNS; SF-295 CNS; SF-539 CNS; UACC-257 melanoma; M14 melanoma.
Common to all, as to assay: NCI-60 one-dose screen, 48 h (100 = growth as untreated, 0 = no growth, -100 = all killed)
Details in all cases: 10 µM unless noted

`CCOc1cc(C2C(Cl)C(=O)N2n2cnnc2)ccc1O` (stereo not given): the growth in the experiment on NCI-H23 lung was 97.2%; in the experiment with NCI-H226 lung, 106%; in the experiment with NCI-H322M lung, 97%; in the experiment on HOP-62 NSCLC, 74%; with NCI-H460 lung, 104%; with HOP-92 NSCLC, 91.9%. The growth in the experiment with NCI-H522 lung is 86.2%; with A549/ATCC NSCLC it was 90.5%; in the experiment on 786-0 renal it was 92.7%; in the experiment with DU-145 prostate it was 110%; with K-562 leukemia it was 104%; with MALME-3M melanoma it was 99.5%. The growth was 106% with MDA-MB-231 breast; 93.4% in the experiment on RXF 393 renal; 92.4% in the experiment with SF-268 CNS; 105% in the experiment with SF-295 CNS; 101% in the experiment on SF-539 CNS; 88.9% with UACC-257 melanoma. Further, in the experiment with M14 melanoma, the growth was 95.4%.

Take `O=C1Nc2ccccc2/C1=N/N=C/c1ccc(OC2OC(CO)C(O)C(O)C2O)cc1` (stereo not given): the growth in the experiment with NCI-H23 lung was 102%; with NCI-H226 lung, 104%; with NCI-H322M lung, 105%; in the experiment on HOP-62 NSCLC it was 103%; with NCI-H460 lung, 111%; in the experiment on HOP-92 NSCLC, 111%. In addition, the growth was 95% in the experiment on NCI-H522 lung; 102% in the experiment with A549/ATCC NSCLC; 109% in the experiment with 786-0 renal; 114% in the experiment with DU-145 prostate; 98.3% in the experiment on K-562 leukemia; 101% in the experiment with MALME-3M melanoma. Also, the growth was 105% in the experiment on MDA-MB-231 breast; 114% in the experiment with RXF 393 renal; 102% with SF-268 CNS; 110% with SF-295 CNS; 97.5% with SF-539 CNS; 106% in the experiment with UACC-257 melanoma. Further, the growth in the experiment with M14 melanoma is 108%.

Turning to `N#C/C=C(\c1ccc([N+](=O)[O-])cc1)n1nnc2cc(Cl)c(Cl)cc21`, the growth was 40.8% in the experiment with NCI-H23 lung; 39.7% in the experiment with NCI-H226 lung; 46.1% with NCI-H322M lung; 31.2% in the experiment with HOP-62 NSCLC; -8.66% (active) with NCI-H460 lung; 45.2% with HOP-92 NSCLC. Further, the growth was 2.18% (active) in the experiment on NCI-H522 lung; 53.2% in the experiment with A549/ATCC NSCLC; -26.7% (active) in the experiment with 786-0 renal; -21.2% (active) in the experiment on DU-145 prostate; 13.9% with K-562 leukemia; 40.7% in the experiment on MALME-3M melanoma. For the same compound, the growth in the experiment on MDA-MB-231 breast was 2.77% (active); with RXF 393 renal, 0.579% (active); in the experiment on SF-268 CNS it was 20.3%; in the experiment on SF-295 CNS, 14.1%; with SF-539 CNS it was -9.65% (active); in the experiment with UACC-257 melanoma, 45.6%. Further, the growth in the experiment on M14 melanoma was 21.1%.

Take `COc1cccc(CCC2CCCN(c3cc(C)nc(N)n3)C2)c1` (stereo not given): the growth in the experiment on NCI-H23 lung was 22.1%; with NCI-H226 lung, 55.9%; with NCI-H322M lung it was 40%; in the experiment with HOP-62 NSCLC, 59.4%; with NCI-H460 lung it was 14.3%; with HOP-92 NSCLC it was 23%. Besides, the growth in the experiment on NCI-H522 lung was 2.3% (active); with A549/ATCC NSCLC, 29.1%; with 786-0 renal, 19%; with DU-145 prostate it was 25.9%; in the experiment on K-562 leukemia, 10.9%; in the experiment on MALME-3M melanoma, 55.2%. The growth in the experiment with MDA-MB-231 breast is 22.7%; in the experiment on RXF 393 renal, 22.3%; with SF-268 CNS it was 42.6%; with SF-295 CNS, 14.7%; with SF-539 CNS it was 10.1%; with UACC-257 melanoma, 44.5%. Moreover, the growth in the experiment with M14 melanoma was 6.51% (active).

Take `Nc1ccc(CCCCc2ccccc2)c(Cl)c1`: the growth with NCI-H23 lung is 101%; in the experiment on NCI-H226 lung, 96.8%; with NCI-H322M lung, 85%; with HOP-62 NSCLC, 105%; in the experiment with NCI-H460 lung it was 102%; in the experiment with HOP-92 NSCLC, 53.1%. Besides, the growth in the experiment with NCI-H522 lung is 71.1%; in the experiment with A549/ATCC NSCLC, 81.2%; in the experiment with 786-0 renal, 88.9%; with DU-145 prostate, 103%; with K-562 leukemia, 90.1%; in the experiment with MALME-3M melanoma, 106%. Also, the growth was 91.2% with MDA-MB-231 breast; 90.3% with RXF 393 renal; 83% in the experiment with SF-268 CNS; 104% with SF-295 CNS; 91.2% in the experiment on SF-539 CNS; 89% in the experiment with UACC-257 melanoma. The growth in the experiment with M14 melanoma is 103%.

For `Cc1cc(NS(=O)(=O)c2ccccc2)c(OS(=O)(=O)c2ccccc2)cc1C`, the growth was 98.6% in the experiment on NCI-H23 lung; 101% with NCI-H226 lung; 110% in the experiment with NCI-H322M lung; 105% with HOP-62 NSCLC; 106% in the experiment with NCI-H460 lung; 88.1% with HOP-92 NSCLC. Also, the growth was 97.4% with NCI-H522 lung; 104% in the experiment on A549/ATCC NSCLC; 112% in the experiment with 786-0 renal; 120% with DU-145 prostate; 88.8% with K-562 leukemia; 113% in the experiment with MALME-3M melanoma. The growth with MDA-MB-231 breast was 101%; in the experiment with RXF 393 renal, 111%; in the experiment with SF-268 CNS it was 105%; in the experiment on SF-295 CNS, 113%; in the experiment on SF-539 CNS it was 98.5%; with UACC-257 melanoma, 109%. Further, the growth with M14 melanoma was 96.8%.

`Clc1cnc(Nc2ccc(OCCN3CCCC3)cc2)nc1NCc1ccco1`: the growth in the experiment with NCI-H23 lung is 10.2%; in the experiment with NCI-H226 lung, -9.35% (active); in the experiment on NCI-H322M lung, 19.9%; in the experiment with HOP-62 NSCLC it was 11.7%; in the experiment with NCI-H460 lung, 3.25% (active); in the experiment with HOP-92 NSCLC, 5.42% (active). Further, the growth with NCI-H522 lung is 55.2%; in the experiment with A549/ATCC NSCLC it was 11.3%; in the experiment on 786-0 renal it was 23.7%; in the experiment with DU-145 prostate, 17.5%; in the experiment with K-562 leukemia, 16.4%; in the experiment on MALME-3M melanoma it was 26.1%. Further, the growth in the experiment with MDA-MB-231 breast is -5.14% (active); in the experiment with RXF 393 renal, -37.7% (active); in the experiment on SF-268 CNS, 21.1%; in the experiment on SF-295 CNS, 31.2%; in the experiment on SF-539 CNS, -14.2% (active); in the experiment with UACC-257 melanoma it was 49.1%. Further, the growth in the experiment on M14 melanoma is 35.1%.

Turning to `Nc1nc(Nc2ccc(Cl)cc2)nn1S(=O)(=O)c1ccc(-c2ccc(F)cc2)cc1`, the growth in the experiment with NCI-H23 lung was 92%; in the experiment with NCI-H226 lung, 84.4%; with NCI-H322M lung it was 109%; in the experiment on HOP-62 NSCLC, 84.3%; with NCI-H460 lung, 70.9%; with HOP-92 NSCLC it was 75.7%. For the same compound, the growth in the experiment with NCI-H522 lung is 75.3%; in the experiment on A549/ATCC NSCLC it was 71.9%; with 786-0 renal, 92.1%; in the experiment on DU-145 prostate, 88.7%; in the experiment with K-562 leukemia, 83.5%; with MALME-3M melanoma, 113%. For the same compound, the growth is 87.8% in the experiment on MDA-MB-231 breast; 92.3% with RXF 393 renal; 76.3% in the experiment on SF-268 CNS; 99.1% with SF-295 CNS; 94% in the experiment with SF-539 CNS; 107% in the experiment on UACC-257 melanoma. Also, the growth in the experiment on M14 melanoma is 89.8%.

Turning to `CC(C)(O)c1cccc(F)c1`, the growth was 104% in the experiment on NCI-H23 lung; 105% with NCI-H226 lung; 100% with NCI-H322M lung; 138% in the experiment with HOP-62 NSCLC; 112% with NCI-H460 lung; 86.1% in the experiment on HOP-92 NSCLC. In addition, the growth in the experiment on NCI-H522 lung is 99.6%; with A549/ATCC NSCLC it was 104%; with 786-0 renal it was 104%; in the experiment on DU-145 prostate, 107%; in the experiment with K-562 leukemia, 105%; with MALME-3M melanoma it was 101%. For the same compound, the growth was 89.5% in the experiment with MDA-MB-231 breast; 107% in the experiment with RXF 393 renal; 106% with SF-268 CNS; 106% with SF-295 CNS; 88% in the experiment with SF-539 CNS; 108% in the experiment on UACC-257 melanoma. Moreover, the growth in the experiment with M14 melanoma was 95.6%.

On to `CCNCCNc1cc(C2CCCC2)c(C#N)c2nc3ccccc3n12`, for which the growth is 69.6% in the experiment on NCI-H23 lung; 46.1% in the experiment with NCI-H226 lung; 23.7% in the experiment with NCI-H322M lung; 33.9% with HOP-62 NSCLC; 2.84% (active) in the experiment with NCI-H460 lung; 52.3% with HOP-92 NSCLC. For the same compound, the growth was 6.72% (active) in the experiment with NCI-H522 lung; 7.98% (active) with A549/ATCC NSCLC; 20% with 786-0 renal; 28% in the experiment on DU-145 prostate; -28.3% (active) in the experiment on K-562 leukemia; -46.6% (active) with MALME-3M melanoma. Moreover, the growth in the experiment on MDA-MB-231 breast is -45% (active); with RXF 393 renal, -32.4% (active); in the experiment with SF-268 CNS, 22.1%; in the experiment on SF-295 CNS it was -61.7% (active); in the experiment with SF-539 CNS, -82.4% (active); in the experiment on UACC-257 melanoma, -27.3% (active). The growth in the experiment on M14 melanoma was -25.7% (active).
